Structures are written as SMILES. “And” between values parts separate entries of the source, which are not always exact repeats. Equal entries are not always repeated. This is part of a sample that, as a whole, favours compounds with a hit. Of some 79,000 tested, about 15% had one in any assay. The source made the active and inactive calls. No stated cut-off is given here; in the data, active means growth inhibition above about 70%; inactive means the rest.

This experiment can be described thus: NCI Yeast Anticancer Drug Screen. Data for the sgs1 mgt1 strain (AID 161).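 Further: 0% = growth of cultures given vehicle only.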 The note with it: S. cerevisiae sgs1 mgt1 strain, at 5.0 µM (retest, dose inferred, filed as 0.5), stronger effect = higher value. Summed up: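 Read-out: growth inhibition vs vehicle controls. Cells: mutant yeast strain deficient in DNA damage repair.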
Regarding `O=[N+]([O-])c1cc[n+]([O-])cc1`, the growth inhibition was -62% (inactive) and -8% (inactive).

Consider `CC1(C)CC(=O)C(/C=N/c2nc(-c3ccccc3)cs2)=C(O)C1`, for which the growth inhibition was -5% (inactive).

In the case of `Nc1nc(N)c2nc(CNc3ccc(C(=O)NC(CCC(=O)O)C(=O)O)cc3F)cnc2n1` (stereo not drawn), the growth inhibition is -4% (inactive).

Take `COC(=O)CC1(O)C(/C=C/c2ccccc2)C(C(=O)OC)C(=O)C(C(=O)OC)C1C(=O)OC` (stereo not drawn): the growth inhibition was -1% (inactive).

`CC(C)(C)c1ccc(NS(=O)(=O)c2ccc(N)cc2)cc1`: the growth inhibition is 0% (inactive).

With `CCN(CC)CCNc1ccc([N+](=O)[O-])c2nc3ccccc3c(N)c12`, the growth inhibition was -4% (inactive).

As for `CCCCN(CCCC)C(=O)/C=C/c1ccccc1`, the growth inhibition is 4% (inactive).

As for `O=c1[nH]c(-c2ccccc2)nc2c1sc1nc3ccccc3n12`, the growth inhibition was 7% (inactive).

As to `O=[N+]([O-])c1ccc2c(c1)/C(=N/N=C1c3ccccc3Cc3ccccc31)c1cc([N+](=O)[O-])cc([N+](=O)[O-])c1-2`, the growth inhibition was 75% (active).

As to `CC(C)C(C)/C=C\C(C)C1CCC2C3=CC=C4CC(O)CCC4(C)C3CCC21C` (stereo not drawn), the growth inhibition is 17% (inactive).

On to `O=C1Nc2ccc(Br)cc2C1=Nc1ccc2c(c1)OCO2`, for which the growth inhibition is -12% (inactive).

Regarding `CCCCOCn1c(=O)[nH]c(=O)c2cc(Br)ccc21`, the growth inhibition was 59% (inactive).

In the case of `Cc1ccc(S/C(=C\C(=O)O)c2ccccc2)cc1`, the growth inhibition is -12% (inactive).

On to `O=[N+]([O-])/C=C/c1cc(Cl)c(/C=C/[N+](=O)[O-])cc1Cl`, for which the growth inhibition is 23% (inactive).

`Cc1cc(S(=O)(=O)Nc2nnc3cnc4ccccc4n23)c(S)cc1Cl`: the growth inhibition was -1% (inactive).

Turning to `O=C(/C=C/c1cc(Cl)cc(Cl)c1O)c1cccc(O)c1`, the growth inhibition is 6% (inactive).

In the case of `NC1CCCCC1N.Nc1c(N=Nc2ccc(-c3ccc(N=Nc4cc(S(=O)(=O)[O-])c5ccccc5c4N)cc3)cc2)cc(S(=O)(=O)[O-])c2ccccc12.[OH3+].[OH3+].[Pt+4]`, the growth inhibition was 38% (inactive).

For `COC(=O)CCC(NC(=S)N/N=C(\C)c1ccccn1)C(=O)OC` (stereo not drawn), the growth inhibition was 7% (inactive).

As to `NC(=O)C(=O)NNc1ccccc1`, the growth inhibition is 8% (inactive).

Regarding `COc1cc(C2SCC(=O)N2c2ccc(-c3ccc(-n4c(-c5ccccc5)nc5ccccc5c4=O)cc3)cc2)ccc1O` (stereo not drawn), the growth inhibition was -7% (inactive).

As to `COc1ccc(/C=C/c2sc3ccccc3[n+]2CCCCI)cc1OC`, the growth inhibition was -9% (inactive).

For the molecule `Cc1c(C(C)C)cc(OCCO)cc1C(C)C`, the growth inhibition is 0% (inactive).

For the molecule `Cc1cc(NCCCCCCCCNc2cc(C)nc3cc(N)ccc23)c2ccc(N)cc2n1`, the growth inhibition is 8% (inactive).

With `C=C(Cl)COC(=O)Nc1cccc(Cl)c1`, the growth inhibition was -14% (inactive).

`CC(=O)OC1CC2C(C)(C)C(=O)C=C[C@]2(C)C2CCC3(C)C(=CCC3[C@H](CO)C[C@H](O)C(=O)C(C)(C)O)[C@]12C` (stereo partly drawn): the growth inhibition was 35% (inactive).

Regarding `COc1ccc(/C=C/C(=O)c2ccccc2)cc1OC`, the growth inhibition was 15% (inactive).

With `COc1c(O)c(C=O)c(Br)c(C=O)c1O`, the growth inhibition was 16% (inactive).

On to `O=[N+]([O-])c1cc(Cl)cnc1Br`, for which the growth inhibition was -50% (inactive).

Regarding `Cc1ccc2c(c1)C1(SC(C)C(=O)N1c1ccc(Cl)cc1)C(=O)N2` (stereo not drawn), the growth inhibition was 8% (inactive).

In the case of `COc1cc(CSc2ccc(O)cc2)cc(O)c1O`, the growth inhibition is -3% (inactive).

Regarding `Cc1ccc2c3ccc4c(c3n(C)c2c1)C(=O)C=CC4=O`, the growth inhibition was 9% (inactive).

Regarding `O=C(Nc1ccc(Cl)cc1)Nc1nnc2nc(C(C(=O)c3cccc([N+](=O)[O-])c3Cl)c3nc4nnc(NC(=O)Nc5ccc(Cl)cc5)n4[nH]c3=O)c(=O)[nH]n12`, the growth inhibition is 2% (inactive).

In the case of `O=C(O)C1CC(c2ccccc2)=NN1c1ccccc1` (stereo not drawn), the growth inhibition is -12% (inactive).

As to `CCCCc1ccc(-n2c(C)c(COC(=O)NC)c(COC(=O)NC)c2C)cc1`, the growth inhibition is 26% (inactive).

On to `CCC(=O)c1cc(C(=O)C(=S)SC)cc(C(=O)C(=S)SC)c1`, for which the growth inhibition was 22% (inactive).

`CCn1c(O)c(C=Nc2ccccc2)s/c1=N/Nc1nc(-c2ccccc2)cs1`: the growth inhibition is -7% (inactive).

Consider `Cc1ccccc1N=C(NO)c1ccccc1`, for which the growth inhibition was -61% (inactive).

On to `Cc1nc2ccccc2nc1NNc1ccccc1`, for which the growth inhibition is 13% (inactive).

(Values after PubChem BioAssay (NCI).)
